# Experiments:
# Assay in all cases: DAPPL (digital affinity profiling via proximity ligation, sequencing); 10 mM Tris-HCl pH 7.5, 50 mM NaCl, 1 mM DTT, 4% glycerol, room temperature, 30 min; GST-TFs on glutathione beads, 16-mer random dsDNA library, 0.1% formaldehyde crosslink after washing; high values mean tight binding
# FLI1 = target: T1, FLI1 (Homo sapiens, UniProt Q01543 1-452); conditions: protein: recombinant; tags: N-terminal GST; dsDNA, one strand shown
# T1 sequence: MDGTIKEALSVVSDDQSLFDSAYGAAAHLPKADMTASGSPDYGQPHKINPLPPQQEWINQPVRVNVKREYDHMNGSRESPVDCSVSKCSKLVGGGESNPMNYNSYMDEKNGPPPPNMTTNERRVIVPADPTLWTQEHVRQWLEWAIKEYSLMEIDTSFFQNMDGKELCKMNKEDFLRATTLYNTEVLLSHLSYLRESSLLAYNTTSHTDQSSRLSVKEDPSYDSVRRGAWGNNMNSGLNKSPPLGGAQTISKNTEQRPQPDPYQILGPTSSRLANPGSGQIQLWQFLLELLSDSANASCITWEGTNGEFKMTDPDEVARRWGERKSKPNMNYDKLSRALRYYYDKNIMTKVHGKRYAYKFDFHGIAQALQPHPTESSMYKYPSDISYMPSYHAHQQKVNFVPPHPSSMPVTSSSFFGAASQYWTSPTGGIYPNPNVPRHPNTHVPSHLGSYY
# Procedure, shortened: (§1)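 Human transcription factors carrying a GST fusion were produced in yeast, bound to glutathione beads, tagged with DNA barcodes and pooled together with a tag-only sample. Each pool was held with 200 nmole of a random double-stranded 16-mer DNA library in Tris/NaCl/DTT/glycerol buffer for 30 min at room temperature, then washed, crosslinked in 0.1% formaldehyde, proximity-ligated with BsaI/T4 ligase (1 h, 37 °C), PCR-amplified and sequenced on an Illumina NextSeq500. Binding signal is the read frequency of each hexamer for a given factor divided by its frequency in the tag-only sample.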
# ELK1 = target: T2, ELK1 (Homo sapiens, UniProt P19419 1-428); conditions: protein: recombinant; tags: N-terminal GST; dsDNA, one strand shown
# T2 sequence: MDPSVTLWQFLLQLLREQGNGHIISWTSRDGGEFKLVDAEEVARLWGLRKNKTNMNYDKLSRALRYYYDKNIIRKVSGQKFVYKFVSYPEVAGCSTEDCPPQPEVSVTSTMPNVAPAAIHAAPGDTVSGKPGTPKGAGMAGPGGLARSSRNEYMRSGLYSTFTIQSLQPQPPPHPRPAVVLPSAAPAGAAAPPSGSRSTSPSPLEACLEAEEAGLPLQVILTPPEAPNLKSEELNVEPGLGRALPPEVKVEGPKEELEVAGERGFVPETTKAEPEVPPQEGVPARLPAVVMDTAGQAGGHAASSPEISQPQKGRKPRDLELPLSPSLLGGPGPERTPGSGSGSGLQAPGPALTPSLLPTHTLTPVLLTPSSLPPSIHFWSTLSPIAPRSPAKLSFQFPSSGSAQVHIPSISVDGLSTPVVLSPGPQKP
# Procedure, shortened: as §1
# GABPA = target: T3, GABPA (Homo sapiens, UniProt Q06546 1-454); conditions: protein: recombinant; tags: N-terminal GST; dsDNA, one strand shown
# T3 sequence: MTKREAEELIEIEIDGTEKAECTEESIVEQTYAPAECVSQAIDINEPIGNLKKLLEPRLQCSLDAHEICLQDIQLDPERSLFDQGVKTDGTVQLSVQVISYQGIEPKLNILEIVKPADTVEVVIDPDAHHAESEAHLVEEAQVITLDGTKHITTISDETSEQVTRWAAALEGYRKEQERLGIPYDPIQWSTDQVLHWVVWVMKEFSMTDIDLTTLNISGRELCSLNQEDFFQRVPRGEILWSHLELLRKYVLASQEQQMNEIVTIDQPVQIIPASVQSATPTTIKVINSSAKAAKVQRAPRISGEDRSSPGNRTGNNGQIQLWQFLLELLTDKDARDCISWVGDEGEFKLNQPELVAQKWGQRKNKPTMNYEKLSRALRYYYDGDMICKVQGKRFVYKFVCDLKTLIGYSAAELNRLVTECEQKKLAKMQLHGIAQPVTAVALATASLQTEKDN
# Procedure, shortened: as §1
# ERG = target: T4, ERG (Homo sapiens, UniProt P11308 1-479); conditions: protein: recombinant; tags: N-terminal GST; dsDNA, one strand shown
# T4 sequence: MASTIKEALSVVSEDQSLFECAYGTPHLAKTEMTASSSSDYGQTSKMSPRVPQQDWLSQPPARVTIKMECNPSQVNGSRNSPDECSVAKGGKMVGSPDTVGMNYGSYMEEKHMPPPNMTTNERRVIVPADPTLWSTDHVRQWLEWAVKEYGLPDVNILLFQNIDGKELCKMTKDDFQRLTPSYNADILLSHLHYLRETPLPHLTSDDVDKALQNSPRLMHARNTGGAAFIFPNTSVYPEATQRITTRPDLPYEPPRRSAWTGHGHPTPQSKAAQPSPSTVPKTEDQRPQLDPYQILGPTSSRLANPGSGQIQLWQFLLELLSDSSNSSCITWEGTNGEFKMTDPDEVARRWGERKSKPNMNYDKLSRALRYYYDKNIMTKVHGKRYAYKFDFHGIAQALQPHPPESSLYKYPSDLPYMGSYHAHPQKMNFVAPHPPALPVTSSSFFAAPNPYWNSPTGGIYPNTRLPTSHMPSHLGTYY
# Procedure, shortened: as §1
# ELF1 = ELF1 (Homo sapiens, UniProt P32519 1-619); conditions: protein: recombinant; tags: N-terminal GST; dsDNA, one strand shown
# ELF1, sequence (P32519 whole entry): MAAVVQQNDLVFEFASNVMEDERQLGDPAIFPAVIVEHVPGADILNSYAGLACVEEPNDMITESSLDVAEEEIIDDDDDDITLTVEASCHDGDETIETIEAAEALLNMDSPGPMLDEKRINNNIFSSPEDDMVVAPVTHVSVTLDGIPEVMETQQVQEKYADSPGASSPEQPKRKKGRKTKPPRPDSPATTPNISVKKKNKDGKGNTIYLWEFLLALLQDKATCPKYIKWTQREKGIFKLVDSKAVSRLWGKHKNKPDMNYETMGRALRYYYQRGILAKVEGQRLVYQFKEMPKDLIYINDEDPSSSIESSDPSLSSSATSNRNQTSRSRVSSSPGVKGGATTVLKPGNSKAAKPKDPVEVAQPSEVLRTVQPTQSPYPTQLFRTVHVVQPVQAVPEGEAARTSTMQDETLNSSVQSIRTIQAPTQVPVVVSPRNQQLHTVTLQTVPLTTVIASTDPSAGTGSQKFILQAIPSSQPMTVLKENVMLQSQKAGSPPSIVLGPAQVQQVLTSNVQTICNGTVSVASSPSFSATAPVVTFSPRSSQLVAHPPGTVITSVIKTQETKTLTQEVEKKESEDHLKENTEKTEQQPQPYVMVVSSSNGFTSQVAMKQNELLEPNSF
# Procedure, shortened: as §1
# EHF = target: T5, EHF (Homo sapiens, UniProt Q9NZC4 1-300); conditions: protein: recombinant; tags: N-terminal GST; dsDNA, one strand shown
# T5 sequence: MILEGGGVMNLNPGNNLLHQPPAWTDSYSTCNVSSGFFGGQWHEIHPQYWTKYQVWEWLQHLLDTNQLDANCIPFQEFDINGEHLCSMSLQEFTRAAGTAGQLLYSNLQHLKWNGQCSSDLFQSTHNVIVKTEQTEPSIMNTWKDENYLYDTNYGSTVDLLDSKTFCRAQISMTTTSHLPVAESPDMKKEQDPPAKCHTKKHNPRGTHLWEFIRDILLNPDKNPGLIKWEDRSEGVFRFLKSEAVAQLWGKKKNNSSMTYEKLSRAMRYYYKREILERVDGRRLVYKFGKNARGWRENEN
# Procedure, shortened: as §1
# SPI1 = SPI1 (Homo sapiens, UniProt P17947 1-270); conditions: protein: recombinant; tags: N-terminal GST; dsDNA, one strand shown
# Procedure, shortened: as §1
# SPIB = SPIB (Homo sapiens, UniProt Q01892 1-262); conditions: protein: recombinant; tags: N-terminal GST; dsDNA, one strand shown
# SPIB, sequence (Q01892 whole entry): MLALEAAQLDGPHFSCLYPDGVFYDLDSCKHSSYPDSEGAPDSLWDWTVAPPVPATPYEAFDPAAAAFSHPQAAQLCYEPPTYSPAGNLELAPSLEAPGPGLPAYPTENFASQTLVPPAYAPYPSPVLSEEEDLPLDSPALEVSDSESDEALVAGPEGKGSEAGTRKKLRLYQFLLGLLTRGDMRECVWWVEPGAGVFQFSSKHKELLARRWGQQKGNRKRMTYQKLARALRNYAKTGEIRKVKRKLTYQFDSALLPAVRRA
# Procedure, shortened: as §1
# ELK3 = target: T6, ELK3 (Homo sapiens, UniProt P41970 1-407); conditions: protein: recombinant; tags: N-terminal GST; dsDNA, one strand shown
# T6 sequence: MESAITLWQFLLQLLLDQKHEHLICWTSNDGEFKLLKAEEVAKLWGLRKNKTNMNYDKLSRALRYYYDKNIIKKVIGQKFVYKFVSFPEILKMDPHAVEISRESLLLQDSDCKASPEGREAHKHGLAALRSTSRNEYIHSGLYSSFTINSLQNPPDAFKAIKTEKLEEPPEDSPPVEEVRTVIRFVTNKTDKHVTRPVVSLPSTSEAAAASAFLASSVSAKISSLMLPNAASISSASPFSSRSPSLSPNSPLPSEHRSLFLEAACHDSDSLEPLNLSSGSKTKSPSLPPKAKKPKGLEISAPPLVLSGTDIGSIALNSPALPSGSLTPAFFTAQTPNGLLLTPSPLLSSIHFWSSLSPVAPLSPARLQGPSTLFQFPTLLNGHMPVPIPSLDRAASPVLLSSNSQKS
# Procedure, shortened: as §1
# FEV = target: T7, FEV (Homo sapiens, UniProt Q99581 1-238); conditions: protein: recombinant; tags: N-terminal GST; dsDNA, one strand shown
# T7 sequence: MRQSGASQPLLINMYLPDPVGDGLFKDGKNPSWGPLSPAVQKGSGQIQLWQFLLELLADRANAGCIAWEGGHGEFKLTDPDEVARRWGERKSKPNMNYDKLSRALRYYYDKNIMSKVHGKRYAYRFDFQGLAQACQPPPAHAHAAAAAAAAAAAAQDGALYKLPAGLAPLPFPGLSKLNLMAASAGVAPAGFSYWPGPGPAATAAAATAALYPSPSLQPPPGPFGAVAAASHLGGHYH
# Procedure, shortened: as §1
# ETV5 = ETV5 (Homo sapiens, UniProt P41161 1-510); conditions: protein: recombinant; tags: N-terminal GST; dsDNA, one strand shown
# ETV5, sequence (P41161 whole entry): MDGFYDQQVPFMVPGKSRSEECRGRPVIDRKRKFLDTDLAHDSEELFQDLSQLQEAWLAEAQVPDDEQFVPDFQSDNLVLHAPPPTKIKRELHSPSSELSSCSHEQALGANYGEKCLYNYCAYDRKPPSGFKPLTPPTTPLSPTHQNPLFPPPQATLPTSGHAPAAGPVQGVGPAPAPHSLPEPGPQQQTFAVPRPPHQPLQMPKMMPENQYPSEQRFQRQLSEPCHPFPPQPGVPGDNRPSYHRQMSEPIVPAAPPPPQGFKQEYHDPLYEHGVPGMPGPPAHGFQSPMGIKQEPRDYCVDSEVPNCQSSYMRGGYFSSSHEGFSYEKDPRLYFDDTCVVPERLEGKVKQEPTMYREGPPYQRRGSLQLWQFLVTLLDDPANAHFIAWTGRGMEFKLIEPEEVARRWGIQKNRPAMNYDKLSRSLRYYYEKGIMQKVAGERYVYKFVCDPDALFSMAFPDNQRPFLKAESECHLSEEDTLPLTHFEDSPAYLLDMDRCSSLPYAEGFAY
# Procedure, shortened: as §1
# HSF1 = HSF1 (Homo sapiens, UniProt Q00613 1-529); conditions: protein: recombinant; tags: N-terminal GST; chain copies: 3; dsDNA, one strand shown
# HSF1, sequence (Q00613 whole entry): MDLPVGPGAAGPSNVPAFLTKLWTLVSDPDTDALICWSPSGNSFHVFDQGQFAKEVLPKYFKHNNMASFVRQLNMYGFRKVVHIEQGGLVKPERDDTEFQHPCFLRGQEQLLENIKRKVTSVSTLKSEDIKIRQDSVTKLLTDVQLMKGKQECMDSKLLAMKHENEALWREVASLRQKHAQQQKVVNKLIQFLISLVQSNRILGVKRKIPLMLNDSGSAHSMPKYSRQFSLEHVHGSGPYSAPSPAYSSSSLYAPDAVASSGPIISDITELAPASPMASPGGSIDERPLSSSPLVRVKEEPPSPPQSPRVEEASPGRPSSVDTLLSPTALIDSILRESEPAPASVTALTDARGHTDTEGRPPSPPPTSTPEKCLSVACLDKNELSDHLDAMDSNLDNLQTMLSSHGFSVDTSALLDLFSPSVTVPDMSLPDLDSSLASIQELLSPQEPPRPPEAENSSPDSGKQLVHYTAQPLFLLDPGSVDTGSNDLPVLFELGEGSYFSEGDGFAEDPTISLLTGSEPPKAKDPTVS
# Procedure, shortened: as §1
# SPIC = target: T8, SPIC (Homo sapiens, UniProt Q8N5J4 1-248); conditions: protein: recombinant; tags: N-terminal GST; dsDNA, one strand shown
# T8 sequence: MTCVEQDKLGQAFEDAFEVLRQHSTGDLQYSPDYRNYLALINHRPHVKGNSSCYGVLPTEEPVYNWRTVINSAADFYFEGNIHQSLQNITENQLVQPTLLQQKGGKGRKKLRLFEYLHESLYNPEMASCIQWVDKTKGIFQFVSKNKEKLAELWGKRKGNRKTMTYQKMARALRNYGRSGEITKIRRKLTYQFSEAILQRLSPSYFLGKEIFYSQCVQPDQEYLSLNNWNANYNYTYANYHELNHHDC
# Procedure, shortened: as §1
# ELF4 = ELF4 (Homo sapiens, UniProt Q99607 1-663); conditions: protein: recombinant; tags: N-terminal GST; dsDNA, one strand shown
# ELF4, sequence (Q99607 whole entry): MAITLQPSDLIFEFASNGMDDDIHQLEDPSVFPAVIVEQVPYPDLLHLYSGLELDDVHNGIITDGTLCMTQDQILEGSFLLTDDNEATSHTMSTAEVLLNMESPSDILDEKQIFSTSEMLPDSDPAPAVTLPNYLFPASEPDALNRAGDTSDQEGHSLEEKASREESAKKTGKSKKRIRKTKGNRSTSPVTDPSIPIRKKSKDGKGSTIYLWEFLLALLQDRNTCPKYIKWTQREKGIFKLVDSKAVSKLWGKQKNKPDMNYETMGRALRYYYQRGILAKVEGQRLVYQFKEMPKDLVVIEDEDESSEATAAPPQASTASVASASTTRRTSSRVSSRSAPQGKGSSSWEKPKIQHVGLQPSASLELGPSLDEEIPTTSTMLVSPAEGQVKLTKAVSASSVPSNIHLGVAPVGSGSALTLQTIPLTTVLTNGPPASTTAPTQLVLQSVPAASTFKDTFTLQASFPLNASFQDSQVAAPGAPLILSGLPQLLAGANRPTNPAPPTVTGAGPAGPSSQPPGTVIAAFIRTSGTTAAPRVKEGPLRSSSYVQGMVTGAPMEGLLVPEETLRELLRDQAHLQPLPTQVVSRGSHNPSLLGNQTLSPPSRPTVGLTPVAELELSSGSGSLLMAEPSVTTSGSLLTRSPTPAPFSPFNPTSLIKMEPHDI
# Procedure, shortened: as §1
# ELK4 = target: T9, ELK4 (Homo sapiens, UniProt P28324-2 1-405); conditions: protein: recombinant; tags: N-terminal GST; dsDNA, one strand shown
# T9 sequence: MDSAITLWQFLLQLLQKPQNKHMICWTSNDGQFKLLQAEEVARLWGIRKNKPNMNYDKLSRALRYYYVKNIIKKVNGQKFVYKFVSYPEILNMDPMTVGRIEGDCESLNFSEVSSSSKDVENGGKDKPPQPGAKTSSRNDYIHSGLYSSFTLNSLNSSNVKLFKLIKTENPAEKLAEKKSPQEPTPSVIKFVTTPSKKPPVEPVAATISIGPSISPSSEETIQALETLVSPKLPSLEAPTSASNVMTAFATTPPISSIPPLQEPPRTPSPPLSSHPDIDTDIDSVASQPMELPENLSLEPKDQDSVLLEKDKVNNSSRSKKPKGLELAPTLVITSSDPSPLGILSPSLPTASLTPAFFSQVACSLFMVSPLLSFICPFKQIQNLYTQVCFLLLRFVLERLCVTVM
# Procedure, shortened: as §1
# ETV2 = target: T10, ETV2 (Homo sapiens, UniProt O00321 1-342); conditions: protein: recombinant; tags: N-terminal GST; dsDNA, one strand shown
# T10 sequence: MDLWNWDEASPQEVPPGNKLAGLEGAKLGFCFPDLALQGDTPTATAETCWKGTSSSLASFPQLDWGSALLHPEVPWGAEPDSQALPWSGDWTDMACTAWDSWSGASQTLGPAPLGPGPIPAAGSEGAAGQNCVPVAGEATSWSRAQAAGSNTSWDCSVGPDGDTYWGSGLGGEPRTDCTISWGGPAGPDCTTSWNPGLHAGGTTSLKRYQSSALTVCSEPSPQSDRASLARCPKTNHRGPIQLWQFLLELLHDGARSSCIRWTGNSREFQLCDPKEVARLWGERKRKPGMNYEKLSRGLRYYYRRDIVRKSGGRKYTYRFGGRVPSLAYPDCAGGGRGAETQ
# Procedure, shortened: as §1
# ELF3 = target: T11, ELF3 (Homo sapiens, UniProt P78545 1-371); conditions: protein: recombinant; tags: N-terminal GST; dsDNA, one strand shown
# T11 sequence: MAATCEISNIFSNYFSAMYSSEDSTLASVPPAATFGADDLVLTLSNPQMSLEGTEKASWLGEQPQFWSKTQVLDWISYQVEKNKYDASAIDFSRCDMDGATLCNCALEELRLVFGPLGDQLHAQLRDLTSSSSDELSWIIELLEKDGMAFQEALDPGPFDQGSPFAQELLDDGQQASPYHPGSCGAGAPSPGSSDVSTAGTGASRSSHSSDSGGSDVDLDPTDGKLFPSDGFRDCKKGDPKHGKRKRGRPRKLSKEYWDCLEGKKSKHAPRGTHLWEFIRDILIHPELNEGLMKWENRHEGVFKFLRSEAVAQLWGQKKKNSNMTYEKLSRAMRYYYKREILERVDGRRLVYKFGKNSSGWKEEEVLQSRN
# Procedure, shortened: as §1
# CRX = CRX (Homo sapiens, UniProt O43186 1-299); conditions: protein: recombinant; tags: N-terminal GST; dsDNA, one strand shown
# CRX, sequence (O43186 whole entry): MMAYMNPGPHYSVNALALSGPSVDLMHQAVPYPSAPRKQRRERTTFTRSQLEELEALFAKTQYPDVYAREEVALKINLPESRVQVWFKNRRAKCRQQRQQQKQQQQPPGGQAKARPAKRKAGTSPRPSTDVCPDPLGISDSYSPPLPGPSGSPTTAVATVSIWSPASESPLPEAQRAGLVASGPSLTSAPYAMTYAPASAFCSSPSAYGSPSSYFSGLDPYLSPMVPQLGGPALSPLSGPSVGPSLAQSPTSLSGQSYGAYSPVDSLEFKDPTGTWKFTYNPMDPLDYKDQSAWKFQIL
# Procedure, shortened: as §1
# ETV1 = ETV1 (Homo sapiens, UniProt P50549 1-477); conditions: protein: recombinant; tags: N-terminal GST; dsDNA, one strand shown
# ETV1, sequence (P50549 whole entry): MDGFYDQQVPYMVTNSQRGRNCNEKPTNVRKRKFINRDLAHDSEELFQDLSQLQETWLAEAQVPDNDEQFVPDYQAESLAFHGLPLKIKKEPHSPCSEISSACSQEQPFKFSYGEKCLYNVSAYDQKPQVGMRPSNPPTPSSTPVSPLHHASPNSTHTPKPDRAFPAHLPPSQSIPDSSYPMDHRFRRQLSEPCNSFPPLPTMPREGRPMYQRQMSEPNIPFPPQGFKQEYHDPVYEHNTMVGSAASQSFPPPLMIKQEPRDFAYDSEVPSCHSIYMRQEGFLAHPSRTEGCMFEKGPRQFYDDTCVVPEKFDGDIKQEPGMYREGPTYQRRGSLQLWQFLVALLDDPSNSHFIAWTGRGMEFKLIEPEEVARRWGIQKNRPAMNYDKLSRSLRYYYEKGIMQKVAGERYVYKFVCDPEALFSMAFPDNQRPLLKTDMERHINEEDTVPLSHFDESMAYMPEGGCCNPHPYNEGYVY
# Procedure, shortened: as §1
sequence,measurement,setting,value
CTTGAT,binding signal,FLI1,"1.52 fold enrichment (6-mer frequency, TF over GST control)"
same,binding signal,ELK1,"1.53 fold enrichment (6-mer frequency, TF over GST control)"
same,binding signal,GABPA,"1.52 fold enrichment (6-mer frequency, TF over GST control)"
same,binding signal,ERG,"1.34 fold enrichment (6-mer frequency, TF over GST control)"
same,binding signal,ELF1,"1.42 fold enrichment (6-mer frequency, TF over GST control)"
same,binding signal,EHF,"1.51 fold enrichment (6-mer frequency, TF over GST control)"
same,binding signal,SPI1,"1.27 fold enrichment (6-mer frequency, TF over GST control)"
same,binding signal,SPIB,"1.41 fold enrichment (6-mer frequency, TF over GST control)"
same,binding signal,ELK3,"1.34 fold enrichment (6-mer frequency, TF over GST control)"
same,binding signal,FEV,"1.38 fold enrichment (6-mer frequency, TF over GST control)"
same,binding signal,ETV5,"1.43 fold enrichment (6-mer frequency, TF over GST control)"
same,binding signal,HSF1,"1.44 fold enrichment (6-mer frequency, TF over GST control)"
same,binding signal,SPIC,"1.41 fold enrichment (6-mer frequency, TF over GST control)"
same,binding signal,ELF4,"1.43 fold enrichment (6-mer frequency, TF over GST control)"
same,binding signal,ELK4,"1.43 fold enrichment (6-mer frequency, TF over GST control)"
same,binding signal,ETV2,"1.43 fold enrichment (6-mer frequency, TF over GST control)"
same,binding signal,ELF3,"1.38 fold enrichment (6-mer frequency, TF over GST control)"
same,binding signal,CRX,"1.57 fold enrichment (6-mer frequency, TF over GST control)"
same,binding signal,ETV1,"1.29 fold enrichment (6-mer frequency, TF over GST control)"
